Measured values published in ChEMBL document CHEMBL1961873, “Compounds: GSK PKIS; Assays: Nanosyn kinase panel” (2012).

Assays:
[1] = biological target: Tyrosine-protein kinase Fyn (Homo sapiens) (UniProt P06241); conditions: at 1 µM
[2] = biological target: Tyrosine-protein kinase HCK (Homo sapiens) (UniProt P08631); conditions: at 0.1 µM
[3] = biological target: Tyrosine-protein kinase HCK (Homo sapiens) (UniProt P08631); conditions: at 1 µM
[4] = biological target: Insulin-like growth factor 1 receptor (Homo sapiens) (UniProt P08069); conditions: at 0.1 µM
[5] = biological target: Insulin-like growth factor 1 receptor (Homo sapiens) (UniProt P08069); conditions: at 1 µM
[6] = biological target: Insulin receptor (Homo sapiens) (UniProt P06213); conditions: at 0.1 µM
[7] = biological target: Insulin receptor (Homo sapiens) (UniProt P06213); conditions: at 1 µM
[8] = biological target: Insulin receptor-related protein (Homo sapiens) (UniProt P14616); conditions: at 0.1 µM
[9] = biological target: Insulin receptor-related protein (Homo sapiens) (UniProt P14616); conditions: at 1 µM
[10] = biological target: T1, Tyrosine-protein kinase ITK/TSK (Homo sapiens) (UniProt Q08881); conditions: at 0.1 µM;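 further: mean percent inhibition of ITK from the GSK PKIS screen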
T1 sequence (whole entry): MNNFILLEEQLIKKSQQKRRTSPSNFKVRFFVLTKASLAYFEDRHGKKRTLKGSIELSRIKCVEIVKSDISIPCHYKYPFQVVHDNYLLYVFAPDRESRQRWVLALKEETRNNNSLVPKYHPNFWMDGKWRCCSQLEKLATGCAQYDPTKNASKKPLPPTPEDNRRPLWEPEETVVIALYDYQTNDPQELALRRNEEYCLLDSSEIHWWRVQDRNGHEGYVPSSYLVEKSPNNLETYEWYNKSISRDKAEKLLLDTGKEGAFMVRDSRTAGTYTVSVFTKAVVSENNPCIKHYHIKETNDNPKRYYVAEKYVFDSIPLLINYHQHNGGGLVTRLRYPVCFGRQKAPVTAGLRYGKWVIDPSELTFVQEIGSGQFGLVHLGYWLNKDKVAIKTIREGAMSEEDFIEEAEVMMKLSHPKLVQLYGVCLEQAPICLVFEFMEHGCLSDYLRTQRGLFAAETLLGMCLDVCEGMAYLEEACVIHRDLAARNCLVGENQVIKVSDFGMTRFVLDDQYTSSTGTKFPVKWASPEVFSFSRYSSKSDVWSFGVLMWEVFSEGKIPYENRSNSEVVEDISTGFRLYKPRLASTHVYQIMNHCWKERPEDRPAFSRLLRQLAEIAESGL

Sequence of Tyrosine-protein kinase HCK (Homo sapiens) (P08631 2-526 limits assumed): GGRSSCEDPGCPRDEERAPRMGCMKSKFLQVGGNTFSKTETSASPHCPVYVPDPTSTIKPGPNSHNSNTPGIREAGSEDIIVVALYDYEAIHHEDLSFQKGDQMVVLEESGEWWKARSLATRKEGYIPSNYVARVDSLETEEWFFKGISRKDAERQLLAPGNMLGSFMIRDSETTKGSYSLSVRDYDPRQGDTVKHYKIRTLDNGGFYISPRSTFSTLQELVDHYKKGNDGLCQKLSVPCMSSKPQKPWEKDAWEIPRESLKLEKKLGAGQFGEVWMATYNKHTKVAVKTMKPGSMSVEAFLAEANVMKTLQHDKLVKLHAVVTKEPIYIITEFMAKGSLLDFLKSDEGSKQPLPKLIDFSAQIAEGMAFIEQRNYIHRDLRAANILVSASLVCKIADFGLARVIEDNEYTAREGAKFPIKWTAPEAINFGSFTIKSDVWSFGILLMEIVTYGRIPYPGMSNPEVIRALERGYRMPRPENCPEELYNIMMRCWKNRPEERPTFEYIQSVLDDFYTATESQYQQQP
Sequence of Insulin receptor (Homo sapiens) (P06213 28-758 limits assumed): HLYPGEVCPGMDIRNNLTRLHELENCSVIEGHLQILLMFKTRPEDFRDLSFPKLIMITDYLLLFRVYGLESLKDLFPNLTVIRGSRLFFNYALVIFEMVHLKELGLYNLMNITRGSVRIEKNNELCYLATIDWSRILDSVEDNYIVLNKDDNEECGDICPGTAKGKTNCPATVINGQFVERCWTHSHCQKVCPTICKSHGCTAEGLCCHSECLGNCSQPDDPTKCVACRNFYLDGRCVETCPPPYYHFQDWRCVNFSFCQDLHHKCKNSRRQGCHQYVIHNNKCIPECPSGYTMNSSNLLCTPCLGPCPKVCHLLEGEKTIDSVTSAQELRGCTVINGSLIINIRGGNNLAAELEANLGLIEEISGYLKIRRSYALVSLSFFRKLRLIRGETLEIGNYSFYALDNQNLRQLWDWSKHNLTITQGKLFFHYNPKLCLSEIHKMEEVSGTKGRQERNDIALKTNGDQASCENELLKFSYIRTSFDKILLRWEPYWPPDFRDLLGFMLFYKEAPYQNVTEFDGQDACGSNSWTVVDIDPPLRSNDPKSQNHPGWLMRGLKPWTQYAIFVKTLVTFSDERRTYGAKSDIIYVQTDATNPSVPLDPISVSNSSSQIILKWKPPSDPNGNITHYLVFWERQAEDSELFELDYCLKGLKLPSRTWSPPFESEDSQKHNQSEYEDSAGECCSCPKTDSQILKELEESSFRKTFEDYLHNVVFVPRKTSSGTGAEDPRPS
Sequence of Insulin receptor (Homo sapiens) (P06213 763-1382 limits assumed): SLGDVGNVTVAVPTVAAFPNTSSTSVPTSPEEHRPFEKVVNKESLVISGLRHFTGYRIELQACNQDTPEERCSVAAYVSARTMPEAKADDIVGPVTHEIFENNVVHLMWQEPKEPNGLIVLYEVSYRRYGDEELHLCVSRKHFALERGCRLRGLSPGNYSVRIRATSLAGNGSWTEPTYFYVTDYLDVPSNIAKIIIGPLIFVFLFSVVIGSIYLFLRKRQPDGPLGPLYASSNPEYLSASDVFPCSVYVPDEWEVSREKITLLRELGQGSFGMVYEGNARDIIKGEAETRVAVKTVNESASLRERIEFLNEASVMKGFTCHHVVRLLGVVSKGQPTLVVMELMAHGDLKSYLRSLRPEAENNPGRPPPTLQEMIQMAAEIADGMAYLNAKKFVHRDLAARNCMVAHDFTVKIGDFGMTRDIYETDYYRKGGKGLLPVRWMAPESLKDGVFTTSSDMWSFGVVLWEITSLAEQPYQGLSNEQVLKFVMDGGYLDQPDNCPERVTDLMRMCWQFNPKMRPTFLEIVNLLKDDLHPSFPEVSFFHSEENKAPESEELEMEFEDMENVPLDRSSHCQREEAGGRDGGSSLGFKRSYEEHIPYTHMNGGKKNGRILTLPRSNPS
Sequence of Insulin-like growth factor 1 receptor (Homo sapiens) (P08069 31-736 limits assumed): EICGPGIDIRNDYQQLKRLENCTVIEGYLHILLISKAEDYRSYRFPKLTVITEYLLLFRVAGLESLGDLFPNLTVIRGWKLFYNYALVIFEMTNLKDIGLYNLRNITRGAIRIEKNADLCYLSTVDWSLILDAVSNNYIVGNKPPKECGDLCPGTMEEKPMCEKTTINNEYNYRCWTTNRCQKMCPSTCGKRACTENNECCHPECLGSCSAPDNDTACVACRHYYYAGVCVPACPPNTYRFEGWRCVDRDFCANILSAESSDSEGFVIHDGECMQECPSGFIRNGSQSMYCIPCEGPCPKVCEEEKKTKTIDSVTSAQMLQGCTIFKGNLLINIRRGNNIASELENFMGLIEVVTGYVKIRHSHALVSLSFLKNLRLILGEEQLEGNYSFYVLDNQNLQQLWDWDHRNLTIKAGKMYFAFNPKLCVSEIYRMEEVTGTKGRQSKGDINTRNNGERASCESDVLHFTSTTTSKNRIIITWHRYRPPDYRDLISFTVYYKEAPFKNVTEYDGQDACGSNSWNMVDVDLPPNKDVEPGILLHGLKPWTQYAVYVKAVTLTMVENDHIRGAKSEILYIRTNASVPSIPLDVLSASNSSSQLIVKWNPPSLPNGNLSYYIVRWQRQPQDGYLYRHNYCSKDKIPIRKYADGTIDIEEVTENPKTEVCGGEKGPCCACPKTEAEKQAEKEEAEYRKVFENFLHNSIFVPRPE
Sequence of Insulin-like growth factor 1 receptor (Homo sapiens) (P08069 741-1367 limits assumed): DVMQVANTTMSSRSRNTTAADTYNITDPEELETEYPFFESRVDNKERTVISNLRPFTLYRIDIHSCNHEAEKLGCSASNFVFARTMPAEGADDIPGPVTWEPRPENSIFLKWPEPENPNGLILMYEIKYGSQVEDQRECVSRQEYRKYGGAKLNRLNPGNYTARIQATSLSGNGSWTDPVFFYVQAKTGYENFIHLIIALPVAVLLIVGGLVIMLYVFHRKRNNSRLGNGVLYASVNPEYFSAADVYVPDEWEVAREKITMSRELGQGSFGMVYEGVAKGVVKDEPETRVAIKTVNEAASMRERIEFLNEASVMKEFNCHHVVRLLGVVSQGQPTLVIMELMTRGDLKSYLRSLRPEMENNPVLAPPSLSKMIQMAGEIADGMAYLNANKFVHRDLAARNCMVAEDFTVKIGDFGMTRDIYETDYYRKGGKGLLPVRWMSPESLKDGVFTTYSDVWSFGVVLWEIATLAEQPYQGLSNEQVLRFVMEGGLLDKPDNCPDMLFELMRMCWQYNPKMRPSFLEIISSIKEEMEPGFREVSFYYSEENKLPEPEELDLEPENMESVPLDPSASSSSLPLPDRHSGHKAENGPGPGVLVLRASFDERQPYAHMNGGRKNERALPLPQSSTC
Sequence of Insulin receptor-related protein (Homo sapiens) (P14616 27-742 limits assumed): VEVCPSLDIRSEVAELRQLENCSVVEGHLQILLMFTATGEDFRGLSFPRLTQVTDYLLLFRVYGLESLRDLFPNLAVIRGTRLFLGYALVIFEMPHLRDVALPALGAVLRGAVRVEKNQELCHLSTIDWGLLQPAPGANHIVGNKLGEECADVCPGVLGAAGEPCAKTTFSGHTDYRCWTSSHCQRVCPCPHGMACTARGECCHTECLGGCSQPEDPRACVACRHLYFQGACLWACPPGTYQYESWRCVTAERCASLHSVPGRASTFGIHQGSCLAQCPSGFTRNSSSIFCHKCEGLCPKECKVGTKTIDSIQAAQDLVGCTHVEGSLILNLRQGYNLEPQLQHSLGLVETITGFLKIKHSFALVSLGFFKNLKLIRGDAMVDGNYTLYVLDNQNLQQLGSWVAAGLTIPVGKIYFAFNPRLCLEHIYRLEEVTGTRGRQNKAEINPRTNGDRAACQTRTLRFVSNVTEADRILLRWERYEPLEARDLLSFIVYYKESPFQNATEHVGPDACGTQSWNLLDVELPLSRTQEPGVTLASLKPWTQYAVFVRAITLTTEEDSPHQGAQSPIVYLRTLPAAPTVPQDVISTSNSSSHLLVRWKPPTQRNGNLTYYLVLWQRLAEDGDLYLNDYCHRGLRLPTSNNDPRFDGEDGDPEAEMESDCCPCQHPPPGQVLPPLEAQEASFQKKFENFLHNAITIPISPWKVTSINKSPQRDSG
Sequence of Insulin receptor-related protein (Homo sapiens) (P14616 747-1297 limits assumed): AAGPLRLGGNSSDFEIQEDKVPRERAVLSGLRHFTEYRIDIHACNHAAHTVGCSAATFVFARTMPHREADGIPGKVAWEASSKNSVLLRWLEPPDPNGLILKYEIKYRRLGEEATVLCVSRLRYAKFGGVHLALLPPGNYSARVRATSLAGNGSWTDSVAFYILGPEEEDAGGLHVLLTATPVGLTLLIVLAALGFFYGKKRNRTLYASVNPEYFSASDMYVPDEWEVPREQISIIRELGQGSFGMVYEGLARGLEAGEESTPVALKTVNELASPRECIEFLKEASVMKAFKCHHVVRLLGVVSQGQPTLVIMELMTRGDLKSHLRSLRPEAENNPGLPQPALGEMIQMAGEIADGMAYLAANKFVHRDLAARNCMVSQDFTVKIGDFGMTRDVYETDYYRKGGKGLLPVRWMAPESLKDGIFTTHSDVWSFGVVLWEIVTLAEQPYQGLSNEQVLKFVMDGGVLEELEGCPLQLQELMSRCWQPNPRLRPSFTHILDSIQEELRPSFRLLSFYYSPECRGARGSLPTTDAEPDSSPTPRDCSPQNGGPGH
Sequence of Tyrosine-protein kinase Fyn (Homo sapiens) (P06241 2-537 limits assumed): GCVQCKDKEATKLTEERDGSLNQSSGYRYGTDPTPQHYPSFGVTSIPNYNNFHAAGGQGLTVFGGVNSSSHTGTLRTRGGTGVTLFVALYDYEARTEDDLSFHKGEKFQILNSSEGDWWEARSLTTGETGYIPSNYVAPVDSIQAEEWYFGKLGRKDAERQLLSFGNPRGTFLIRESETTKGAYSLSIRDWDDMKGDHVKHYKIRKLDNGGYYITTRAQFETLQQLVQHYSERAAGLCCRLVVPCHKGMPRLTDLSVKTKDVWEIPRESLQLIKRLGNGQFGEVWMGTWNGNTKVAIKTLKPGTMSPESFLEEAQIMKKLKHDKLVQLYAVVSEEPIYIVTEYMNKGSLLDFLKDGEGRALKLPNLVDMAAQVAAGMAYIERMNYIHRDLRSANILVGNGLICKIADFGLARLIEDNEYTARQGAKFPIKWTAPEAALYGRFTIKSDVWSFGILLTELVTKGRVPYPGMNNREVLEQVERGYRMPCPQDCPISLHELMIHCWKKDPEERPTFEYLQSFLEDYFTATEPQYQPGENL

Compound | inhibition [1] [%] | inhibition [2] [%] | inhibition [3] [%] | inhibition [4] [%] | inhibition [5] [%] | inhibition [6] [%] | inhibition [7] [%] | inhibition [8] [%] | inhibition [9] [%] | inhibition [10] [%]
Nc1nonc1-c1nc2cnccc2n1C1CCCCC1 | 4.39 | -1 | 0.66 | -3.43 | -0.98 | -0.54 | -0.22 | -2.35 | -3.62 | -0.34
NC(=O)c1sc(-n2cnc3cc(C(F)(F)F)ccc32)cc1OCc1ccccc1Br | 7.58 | 2.82 | 0.29 | -2.64 | 0.95 | 0.33 | 1.77 | 1.13 | -0.33 | -0.64
COc1cc(C=NNc2ncnc3c2cnn3Cc2ccccc2)ccc1O | 4.87 | 3.29 | 33.7 | -3.54 | -1.6 | -3.1 |  | -3.04 | -4.41 | -1.61
CCn1c(-c2nonc2N)nc2c(C#CC(C)(C)O)ncc(OC[C@@H]3CCCN3)c21 | 1.07 | -1.1 | 1 | -4.88 | 0.19 | 0.85 | -1.35 | -1.3 | -0.44 | -1.58
Cc1cc(-c2ccco2)cc(C)c1/C=C/c1cncc(-c2nn[nH]n2)c1 | 1.98 | 1.62 | 3.34 | -1.5 | 1.06 | 0.61 | 0.42 | 1.36 | -0.21 | -0.49
NS(=O)(=O)c1ccc(-c2ccc3c(NC(=O)C4CC4)n[nH]c3c2)cc1 | 2.42 | 4.22 | 9.28 | 0.89 | 1.61 | 1.23 | 2.43 | 3.82 | 2.73 | 1.9
NS(=O)(=O)c1ccc(N/C=C2\C(=O)Nc3ccc4ncsc4c32)cc1 | 9.66 | 9.53 | 28.9 | 16 | 19.4 | 0.99 | 11.7 | 0.69 | 4.17 | 1.17
COc1cccc(COc2cc(-n3cnc4ccccc43)sc2C(N)=O)c1 | 2.15 | -1.32 | -0.98 | -3.85 | -1.64 | -3.2 | 0.19 | -0.6 | -1.17 | -2.19
CCn1c(-c2nonc2N)nc2c(C#CC(C)(C)O)nc(O[C@@H](CN)c3ccccc3)cc21 | 25 | 0.41 | 14.1 | -2.18 | -0.35 | 1.17 | 1.91 | -1.87 | -2.16 | 0.11
COc1cccc(-n2ncc3c(N/N=C/c4ccncc4)ncnc32)c1 | 73.8 | 15.7 | 59.2 | 4.62 | 4.88 | 6.46 | 7.36 | 1.64 | 5.33 | 1.63
COc1cc2c(cc1Nc1nc(Nc3ccsc3C(N)=O)c3cc[nH]c3n1)N(C(=O)CN(C)C)CCC2 | 6.09 | 14 | 16.6 | 99.3 | 101 | 102 | 99.9 | 95.7 | 97.3 | -1.24
CCn1c(-c2nonc2N)nc2c(C#CCN)ncc(OCCCN)c21 | -1.61 | 0.79 | -3.58 | -5.07 | -6.11 | -5.48 | -4.01 | -0.39 | 0.07 | 0.2
CCn1c(-c2nonc2N)nc2c(C#CC(C)(C)O)ncc(OCC3CCNCC3)c21 | 2.15 | 2.07 | 5.41 | -3.92 | -4.46 | 2.75 | 1.72 | 2.1 | 2.17 | -2.28
Fc1ccc(-c2ncn(C3CCNCC3)c2-c2ccnc(Oc3ccccc3)n2)cc1 | -3.36 | 2.11 | 1.98 |  | -4.15 | 2.42 | 3.05 | 0.57 | 0.22 | -3.91
